Results: PubChem BioAssay AID1159580 (chemical genetic matrix, 2015)
Hit rate of the full screen: of about 5,500 compounds, about 2,000 (36%) were called active. Inconclusive results (about 18%) are left out. Cut-off read from the data, not from the text of the source: active = normalized growth mostly below about 0.91 (no sharp cut-off); inconclusive = no clear call, values can overlap the other calls; inactive = mostly above about 0.92. The list shows a part of the results.

Experiment: chemical genetic growth profiling, strain panel (AID 1159580);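 note: tested at 20 µM; growth read once vehicle control cultures reached saturation at 30 °C; 1 = growth at the plate median or of vehicle wells; lower values mean less growth of the strain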
Conditions: S. cerevisiae deletion strains, growth OD

Measured: normalized growth

CC1CN(S(=O)(=O)c2cccc3cnccc23)CCN1 (stereo not drawn)
inactive: locus YAL040C, strain CLN3, hits give low values 1.01 | locus YCL061C, strain MRC1 (second series), hits give low values 1.01 | locus YDR363W, strain ESC2, hits give low values 1.02 | locus YER002W, strain NOP16, hits give low values 1 | locus YGR078C, strain PAC10, hits give low values 1.02 | locus YJR075W, strain HOC1, hits give low values 0.996 | locus YMR307W, strain GAS1, hits give low values 0.997 | locus YNL128W, strain TEP1, hits give low values 1.01 | locus YNL153C, strain GIM3, hits give low values 1.01 | locus YNL175C, strain NOP13, hits give low values 1.01 | locus YNL197C, strain WHI3, hits give low values 1.01 | locus YNL224C, strain SQS1, hits give low values 1.03 | locus YNL322C, strain KRE1, hits give low values 0.999 | locus YOR083W, strain WHI5 (second series), hits give low values 1.02 | locus YPL055C, strain LGE1, hits give low values 1.02 | locus YPL241C, strain CIN2, hits give low values 1

NC(=O)c1ccc(N)nc1
inactive: locus YAL021C, strain ccr4, hits give low values 0.994 | locus YAL026C, strain drs2, hits give low values 1.01 | locus YAL030W, strain snc1, hits give low values 0.982 | locus YBR009C, strain hhf1, hits give low values 0.99 | locus YBR023C, strain chs3, hits give low values 0.995 | locus YBR171W, strain sec66, hits give low values 1.02 | locus YBR231C, strain swc5, hits give low values 0.989 | locus YBR279W, strain paf1, hits give low values 0.982 | locus YCL011C, strain gbp2, hits give low values 1 | locus YCL016C, strain dcc1, hits give low values 1 | locus YCL069W, strain vba3, hits give low values 1.01 | locus YCR088W, strain abp1, hits give low values 1.01 | locus YDL005C, strain med2, hits give low values 0.987 | locus YDL040C, strain nat1, hits give low values 0.988 | locus YDR001C, strain nth1, hits give low values 1.01 | locus YDR069C, strain doa4, hits give low values 0.981 | locus YDR137W, strain rgp1, hits give low values 1 | locus YDR159W, strain sac3, hits give low values 0.978 | locus YDR195W, strain ref2 0.942 | locus YDR297W, strain sur2, hits give low values 0.999 | locus YDR334W, strain swr1, hits give low values 0.99 | locus YDR335W, strain msn5, hits give low values 1 | locus YDR392W, strain spt3, hits give low values 1 | locus YEL003W, strain gim4, hits give low values 1 | locus YEL037C, strain rad23, hits give low values 1.01 | locus YEL061C, strain CIN8 (second series), hits give low values 1 | locus YER015W, strain faa2, hits give low values 0.997 | locus YER016W, strain bim1, hits give low values 0.997 | locus YER111C, strain swi4, hits give low values 1.01 | locus YER155C, strain BEM2 (second series), hits give low values 1.01 | locus YFR010W, strain ubp6, hits give low values 1 | locus YGL167C, strain pmr1, hits give low values 0.999 | locus YGL173C, strain kem1, hits give low values 0.993 | locus YGL227W, strain vid30, hits give low values 1.01 | locus YGL240W, strain doc1, hits give low values 1 | locus YGL253W, strain hxk2, hits give low values 1.01 | locus YHR013C, strain ard1, hits give low values 0.979 | locus YHR027C, strain rpn1, hits give low values 0.998 | locus YHR030C, strain SLT2, hits give low values 1.03 | locus YHR079C, strain IRE1, hits give low values 1.02 | locus YHR142W, strain chs7, hits give low values 1.01 | locus YJL092W, strain hpr5, hits give low values 1 | locus YJL095W, strain BCK1 (second series), hits give low values 0.989 | locus YJL095W, strain BCK1, hits give low values 1.03 | locus YJL115W, strain asf1, hits give low values 1 | locus YJL129C, strain trk1, hits give low values 1.01 | locus YJL154C, strain vps35, hits give low values 0.995 | locus YJL164C, strain tpk1, hits give low values 0.978 | locus YJL166W, strain qcr8, hits give low values 1.01 | locus YJR066W, strain TOR1, hits give low values 0.951 | locus YKL160W, strain elf1, hits give low values 0.975 | locus YKR026C, strain gcn3, hits give low values 1.01 | locus YKR091W, strain srl3, hits give low values 0.997 | locus YLL001W, strain dnm1, hits give low values 1.01 | locus YLL026W, hits give low values 0.999 | locus YLL041C, strain sdh2, hits give low values 1 | locus YLR027C, strain aat2, hits give low values 1.01 | locus YLR113W, strain HOG1, hits give low values 1.02 | locus YLR221C, strain rsa3, hits give low values 0.995 | locus YLR258W, strain gsy2, hits give low values 1 | locus YLR262C, strain YPT6 (second series), hits give low values 1.01 | locus YLR320W, strain mms22, hits give low values 0.995 | locus YLR342W, strain FKS1, hits give low values 0.996 | locus YLR357W, strain rsc2, hits give low values 0.967 | locus YLR370C, strain arc18, hits give low values 1 | locus YLR384C, strain iki3, hits give low values 0.986 | locus YML120C, strain ndi1, hits give low values 0.987 | locus YMR058W, strain fet3, hits give low values 0.999 | locus YMR125W, strain sto1, hits give low values 1.01 | locus YMR129W, hits give low values 0.983 | locus YMR205C, strain PFK2, hits give low values 0.998 | locus YMR231W, strain pep5, hits give low values 1 | locus YNL071W, strain lat1, hits give low values 0.99 | locus YNL183C, strain NPR1, hits give low values 0.961 | locus YNL209W, strain ssb2, hits give low values 0.996 | locus YNL248C, strain rpa49, hits give low values 1.01 | locus YNL322C, strain KRE1 (second series), hits give low values 0.986 | locus YNR049C, strain mso1, hits give low values 1.01 | locus YOR001W, strain rrp6, hits give low values 0.997 | locus YOR070C, strain gyp1, hits give low values 0.993 | locus YOR080W, strain dia2, hits give low values 0.993 | locus YOR083W, strain WHI5, hits give low values 1 | locus YOR106W, strain vam3, hits give low values 1.01 | locus YOR231W, strain MKK1, hits give low values 1.05 | locus YOR265W, strain rbl2, hits give low values 0.993 | locus YOR270C, strain vph1, hits give low values 1.02 | locus YOR290C, strain snf2, hits give low values 1.01 | locus YPL051W, strain arl3, hits give low values 0.993 | locus YPL078C, strain atp4, hits give low values 1 | locus YPL106C, strain sse1, hits give low values 0.992 | locus YPL240C, strain hsp82, hits give low values 0.993 | locus YPL256C, strain CLN2, hits give low values 1.03
